Assay outcomes (PubChem BioAssay)
ATXN2 expr inh = reduces ATXN2 reporter expression in HEK-293 cells | Potency, µM (titrated, usually from 57 µM), inactives show top-dose activity change, negative = inhibition, usual class: inhibitors | hit rate 0.72% among 360,000 | HEK-293 ATXN2-luciferase reporter, luminescence, 24 h; also: potency is read from the fitted curve at half-maximal effect; % is scaled to controls: 0 for no effect and ±100 for the full control effect; nearly all actives have a fitted effect of over 55% in size
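qHTS (up to 57 uM final) was run with 24 h compound exposure of reporter cells at 37 °C. Each well was multiplexed: SteadyGlo luminescence measured ATXN2-luciferase expression after a fluorogenic Gly-Phe-AFC viability readout (25 uM final).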
HepG2 viability = HepG2 cytotoxicity, counter-screen for TGF-b inhibitors. HepG2 CAGA-GFP viability, ATP luminescence, 18 h. Potency, µM (titrated, usually from 46.1 µM), inactives show top-dose activity change, negative = cytotoxicity, actives largely listed as cytotoxic. AID 588856. hit rate 0.76% among 410,000; also: potency is read from the fitted curve at half-maximal effect
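CellTiter-Glo luminescence gave cytotoxicity after 18 hours at 37 degrees C. The cells were HepG2 CAGA-GFP in 1% FBS DMEM, stimulated with 500 pg/mL TGF-beta after compound addition. %Activity was normalised to no-cell wells (complete cell-killing) and DMSO (no toxicity), and curves were fitted and classified.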
DRD3 antagonist = blocks the human D3 dopamine receptor; AID 652054; P35462; hit rate 2.5% among 360,000; D3R cells, DiscoveRx beta-arrestin luminescence, antagonist mode; hits give low values; max response, negative = inhibition, %; in the data active = max response below about -50%; inconclusive = no clear call, values can overlap the other calls; also: % is scaled to controls: 0 for no effect and ±100 for the full control effect
Target sequence (P35462 whole entry, looked up): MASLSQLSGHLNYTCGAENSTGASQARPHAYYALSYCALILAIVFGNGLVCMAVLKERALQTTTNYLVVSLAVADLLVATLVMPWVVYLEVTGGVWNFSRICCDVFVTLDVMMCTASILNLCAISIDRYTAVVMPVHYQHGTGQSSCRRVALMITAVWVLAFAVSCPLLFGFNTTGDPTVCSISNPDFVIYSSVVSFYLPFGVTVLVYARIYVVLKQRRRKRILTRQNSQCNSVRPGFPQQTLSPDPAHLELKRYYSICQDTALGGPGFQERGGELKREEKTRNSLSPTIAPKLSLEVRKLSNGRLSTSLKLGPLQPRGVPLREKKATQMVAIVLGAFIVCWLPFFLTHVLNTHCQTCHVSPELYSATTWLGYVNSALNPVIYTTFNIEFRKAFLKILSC
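Cells expressing the human receptor were seeded at 1500 cells/well, incubated overnight at 37 degrees C in 5% CO2, then exposed to library compounds with dopamine controls for 90 minutes at 37 degrees C before luminescent detection.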
ATXN viability = reduces viability in counter-screen for ATXN expression inhibitors. S2 cells (HEK-293 line with an ATXN2-luciferase reporter) viability, CellTiter-Fluor protease fluorescence, 24 h. Potency, µM (highest dose often 56.7 µM), actives largely listed as cytotoxic. hit rate 0.49% among 400,000. AID 651635; also: potency is read from the fitted curve at half-maximal effect; nearly all actives have a fitted effect of over 40% in size
TGFb SMAD3 inh = inhibitors of TGF-b signaling; HepG2 CAGA-GFP TGF-b/SMAD3 reporter, GFP fluorescence, 18 h; TGF-beta stimulated, 500 pg/mL final; Potency, µM (titrated, usually from 46.1 µM), for the others: top-dose activity, negative = inhibition, usual class: inhibitors; hit rate 1.2% among 410,000; AID 588855; also: potency is read from the fitted curve at half-maximal effect; % is scaled to controls: 0 for no effect and ±100 for the full control effect; nearly all actives have a fitted effect of over 65% in size
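HEPG2 CAGA-GFP, 1000 cells/well; 2 h settle, 37 C; cpd via pin tool; TGF-b 500 pg/mL final; 18 h, 37 C; GFP imaging ex488/em500-530; %Activity normalised to -TGF-b and +DMSO controls; CRC fit, curve class.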
D3 ag = agonists of human D3 dopamine receptor | P35462 | D3R DiscoveRx beta-arrestin cells, luminescence, 90 min | max activation, % | hit rate 0.58% among 410,000 | AID 652048; in the data active = max activation above about 30%; also: 0% is about no effect
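Agonist mode: compounds and dopamine controls were applied to plated cells for 90 min at 37 degrees C after an overnight attachment at 1500 cells/well. Luminescent read-out followed 30 - 60 minutes at room temperature with DiscoveRx detection reagent.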
Numbers without * were called inactive; i = inactive; ? = inconclusive; / = not tested or not shown. This is a sample that favours compounds with a hit; in the whole collection about 4.7% have one here. Unless noted, calls follow the shape of the dose curve; as a rule, active = well fitted curve in the direction sought with a large enough effect; inconclusive = small, poorly fitted or top-dose-only effect, or another doubt; inactive = no such curve, though single readings can be large; an effect the other way counts as inactive or inconclusive.

SMILES | ATXN2 expr inh | HepG2 viability | DRD3 antagonist | ATXN viability | TGFb SMAD3 inh | D3 ag
Cc1ccc(S(=O)(=O)N2CCCCC2)cc1NC(=O)CSc1nnc(C2CC2)n1C | -15% | -11% | -71* | i | -2% | -8
CSc1ccccc1C(=O)C1CCCN(Cc2c(C)n(C)n(-c3ccccc3)c2=O)C1 (configuration not stated) | -8% | 0% | 0 | i | -7% | -21
O=C(C[n+]1ccnc2ccccc21)c1ccc(Br)cc1 | / | -35% | / | / | ? | /
Cc1[nH]c2ccccc2c1/C=N/n1cnnc1 | 3% | 1% | 6 | i | 18% | 3
Cc1nc2cccnc2n1C1CCN(S(=O)(=O)N(C)C)CC1 | 2% | -17% | / | i | 3% | 3
CCc1ccc(S(=O)(=O)/N=C2\C=C(Nc3ccc(C(=O)O)cc3)C(=O)c3ccccc32)cc1 | ? | -109% | -68* | ? | 16µM* | -30
COc1ccc(/C=C2/Sc3ccc(C(=O)NCCCN4CCOCC4)cc3NC2=O)cc1OC | -38% | 20µM* | -2 | ? | 14µM* | -6
NS(=O)(=O)c1ccc(CCNC(=O)c2ccc3nc(Cc4ccccc4)oc3c2)cc1 | -28% | -2% | / | ? | -11% | 11
Cc1cc(C)c(C)c(S(=O)(=O)N(C)C2CCN(C)CC2)c1C | -20% | -14% | -77* | ? | 6% | -19
Cc1ccc(S(=O)(=O)N2CCN(C(=O)C3CC3C)CC2)c(C)c1 (configuration not stated) | -5% | 0% | -64* | i | 20% | 3
O=C1CC(Sc2ncccn2)C(=O)N1c1ccccc1 (configuration not stated) | -3% | -3% | 4 | i | -9% | 4
NC(CCc1ccccc1)c1csc(Nc2ccc(C(=O)NCCCO)cn2)n1 (configuration not stated) | -6% | -8% | 17 | i | 16% | 6
Cc1cccc(C(=O)Nc2cccc(C(=O)N/N=C/c3ccncc3)c2)c1 | 6% | 8% | -11 | i | -10% | 7
COc1cc2c(NC3CCN(C)CC3)nc(N3CCCCC3)nc2cc1OCCOCCN(C)C | / | -39% | / | / | -100% | /
Cc1ccc(C(C)C)c(OCCCCCN2CCOCC2)c1 | -14% | -4% | -52* | i | -26% | -17
OC(COCc1cccs1)CN1CCN(c2cccc(Cl)c2)CC1 (configuration not stated) | -27% | -11% | -56* | i | -29% | -6
CCCCCCN1C[C@@H](n2cc(-c3ccc(F)cc3)nn2)[C@H](O)C[C@@H]1c1ccc(Cl)cc1 | ? | -112% | 24 | 18µM* | ? | 16
Cc1ccc(C(=O)CC(=O)c2cccc(F)c2)c(O)c1 | -18% | -30% | -62* | ? | -5% | -3
COc1ccc2oc(=O)c(C(=O)Nc3cccc(C)c3)cc2c1 | 38% | 11% | 38 | i | 91% | -9
O=C(CN1CCN(c2ccccc2F)CC1)Nc1ccccc1F | 4% | 4% | -58* | i | -11% | -13
Cc1ccccc1C(=O)N1CCN(c2ccc(NC(=O)c3cccc(OC(C)C)c3)cc2)CC1 | -7% | 25% | 10 | i | -1% | -3
CC(C)Oc1cccc(C(=O)C2CCCN(Cc3cnc(N4CCCC4)s3)C2)c1 (configuration not stated) | -23% | -20% | -83* | i | -25% | -18
O=C1C=C(c2ccc(Cl)c(C(F)(F)F)c2)C[C@@H](c2ccc(Cl)cc2)C1 | -16% | -45% | 0 | i | 14µM* | -1
N#CC1=C(SCC(=O)NC2CC2)NC(=O)C(C#N)C12CCCCC2 (configuration not stated) | 2% | 0% | 19 | i | 0% | 18
CCCCOC(=O)Cn1c(=O)n(CC(=O)OCCCC)c2ccccc21 | 8% | -3% | 4 | i | -1% | -13
SMILES | ATXN2 expr inh | HepG2 viability | DRD3 antagonist | ATXN viability | TGFb SMAD3 inh | D3 ag
Cc1oc2ncnc(N3CCCCC3)c2c1C(=O)N1CCN(c2cccc(C(F)(F)F)c2)CC1 | ? | -2% | / | ? | -8% | -16
COc1ccccc1N1CCN(CCC(=O)Nc2ccc3c(c2)OCO3)CC1 | -7% | -9% | -90* | i | 9% | -6
CCN(CC)CCOC(=O)c1ccc(NC(=O)CCNC(=O)Cn2ccc3ccccc3c2=O)cc1 | 6% | 7% | -64* | i | 4% | 0
Fc1ccccc1/C=C1\CCCC2=C1NC(=S)NC2c1ccccc1F (configuration not stated) | -22% | -31% | -22 | i | ? | -17
Cc1ccccc1Nc1cc(C(=O)NCc2cccs2)c2ccccc2n1 | -14% | -23% | / | ? | -30% | -18
COc1ccc(N2C(=O)CC(Sc3nc4ccccc4s3)C2=O)cc1OC (configuration not stated) | / | -30% | -8 | 32µM* | -3% | 0
O=C(NC(c1ccc(Cl)cc1)c1c(O)ccc2ccccc12)c1ccccc1 (configuration not stated) | 13% | 18µM* | -22 | i | 11µM* | 4
CCn1c2ccccc2c2cc(CNCc3ccc(OC)cc3OC)ccc21 | ? | 10µM* | -16 | / | ? | -13
CC1=CC(C)(C)Nc2ccc(OC(=O)CCN3C(=O)c4ccccc4C3=O)cc21 | 25µM* | -72% | 13 | / | ? | 2
C=CCSc1n[nH]c(-c2ccc(OCCCC)cc2)n1 | ? | -59% | 14 | 28µM* | ? | 1
COc1c(C)cnc(Cn2cnc3c(Cl)nc(N)nc32)c1C | 0.19µM* | / | / | / | / | /
CNC(=O)c1cnc2sc(N3CCCCCC3)nn2c1=O | / | 6% | / | / | 0% | 5
Cn1c(-c2ccc(F)cc2)cnc1NCc1cccc(F)c1 | 12% | -25% | ? | i | -12% | -5
CCn1c2c(c(=O)n3ncc(C(=O)Nc4ccc(C(=O)OC)cc4)c13)CN(Cc1ccc(OC)cc1)CC2 | 7% | -33% | / | ? | ? | 9
Cc1cc(C)n(-c2nc3ccccc3nc2Nc2ccc(Cl)c(C(=O)OC(C)C)c2)n1 | 5% | 6% | / | i | 44% | 7
Cc1nc(C)c(C(=O)N2CCc3c(cnc(C)c3CNC(=O)c3cncs3)C2)s1 | / | / | / | i | / | /
Cc1nc2c(OCc3ccc(C(F)(F)F)cc3)cccn2c1N(C)CC1CC1 | 35µM* | 10µM* | -99* | 22µM* | 11µM* | -28
